The record followed here is PubChem BioAssay AID651965 (National Center for Advancing Translational Sciences (NCATS), 2013).

Out of some 340,000 compounds screened, about 6,400 (1.9%) were called active. Inconclusive results (about 4%) are left out. Only a selection was taken, and actives are over-represented in it overall. Values without a mark were called inactive. The call rests on the fitted dose curve; in most records, active means well fitted falling curve with a large enough effect; inconclusive means small, poorly fitted or top-dose-only effect; inactive means no such curve, though single readings can be large or run the other way.

The target in the assay is ATP-dependent Clp protease proteolytic subunit (Bacillus subtilis (strain 168)) (UniProt P80244). In words: qHTS Assay for Activators of ClpP. Further: the source files actives as falling curves though it sought activators and does not explain the sign; nearly all actives have a fitted effect of over 65% in size. Conditions: purified B. subtilis ClpP, FRET peptide cleavage, 20 min; series mostly up to 57.5 µM; activity change, negative = active: at the top concentration. An excerpt: The Clp protease proteolytic subunit (ClpP) is the core unit of the Clp complex belonging to the peptidase family S14 that hydrolyzes protein into small peptides in the presence of ATP and magnesium. It is ubiquitously expressed and is the major protease in bacteria. […] Unlike common antibiotics that simply interfere with the essential enzyme activity, ADEP binding activates the ClpP core in the absence of the regulatory Clp-ATPases leading to uncontrolled proteolysis and eventually cell death. Activators binding to the docking site on ClpP can also block formation of the ClpXP and ClpA/C-P holoenzyme complexes interfering with the normal biological functions of ClpP and thus have the potential to become new anti-microbials.
Sequence of ATP-dependent Clp protease proteolytic subunit (Bacillus subtilis (strain 168)) (P80244 whole entry, looked up): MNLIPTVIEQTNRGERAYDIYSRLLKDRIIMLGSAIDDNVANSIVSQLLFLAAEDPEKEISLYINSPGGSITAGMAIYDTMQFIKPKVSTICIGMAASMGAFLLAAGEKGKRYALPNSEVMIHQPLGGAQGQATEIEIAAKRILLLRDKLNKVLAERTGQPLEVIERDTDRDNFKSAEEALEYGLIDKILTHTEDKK
To identify activators of ClpP, a FRET based quenching reversal assay was developed using a purified B. subtilis ClpP and a decapeptide substrate (FRET-FV). The FRET-FV is tagged with a fluorescent molecule amino benzoic acid (donor) at the N-terminus and a nitrotyrosine quencher (acceptor) at the C-terminus. FRET-FV cleaves upon activation of ClpP with ADEP treatement and reverses the quenching effect of the nitrotyrosine causing an increase in fluorescence emission signal at 430nm. This assay was used to screen the Molecular Libraries Small Molecule Repository (MLSMR).
NIH Molecular Libraries Probe Production Centers Network [MLPCN]
NIH Chemical Genomics Center [NCGC]
Assay Submitter (PI): Michael Maurizi, National Cancer Institute
Two and a half microL/well of purified enzyme solution (final concentrations 10 microg/mL B. subtilis ClpP in 100 mM Tris/HCl pH8, 100 mM KCl, 0.05% low protease BSA, 2.5% glycerol, 0.01% Tween-20 buffer) was dispensed into 1536-well assay plates (Greiner, black solid, medium-binding plates) with Aurora Discovery BioRAPTR Flying Reagent Dispenser (FRD, Beckton-Dickenson). Compound solution (23 nL) was transferred to the assay plate using Kalypsys pin tool equipped with a 1536-pin tool. […] FRET signals at time 0 and after 20 min room temperature incubation were obtained using the PerkinElmer Envision plate reader with 320nm excitation and 430nm emission filters. Delta FRET value (Time 20 - Time 0) was calculated and normalized to the delta FRET value of positive control ADEP (5.8 microM final concentration) and negative control DMSO and no enzyme wells.
Regarding `CCCS(=O)(=O)Nc1cccc(-c2cn3ccsc3n2)c1`, the “activity change, negative = active” value is -4.02%. The same measure, in the same setting: then `CCCNC(=O)C1(C)CCN(C(=O)c2ccccc2OC(F)(F)F)C1` (configuration not stated), with 2.38%; and `COc1cc2[nH]c(C)c(CCN3CCN(c4ccccc4)CC3)c2cc1OC`, with -28.6%. Still for that read-out and setting: then `CCOC(=O)c1c(-c2ccc(OC)cc2)oc2ccc(OCc3ccc(C(=O)OC)cc3)cc12`, with 3.62%. For `Cc1cccc(Cn2c(=O)n(CCC(=O)NCCc3ccc(Cl)cc3)c(=O)c3sccc32)c1`, the “activity change, negative = active” value is -1.47%. As for `CCc1c(C)nc2cc(-c3cccs3)[nH]n2c1=O`, the Potency is 22.4 µM (active).

With `N#Cc1ccc(C(C(=O)NCc2ccccc2)n2c(=O)c(-c3ccco3)nc3ccccc32)cc1` (configuration not stated), the “activity change, negative = active” value is 3.44%. On the same count and under the same terms, under `CCC(C(=O)NCc1cccnc1)n1nc(C)c2sc3ccccc3c2c1=O` (configuration not stated) stands 3.56%; under `CCOC(=O)C1CCCN(C(=O)c2cc(-c3cccs3)oc2C)CC1` (configuration not stated), -7.21%. The same measure, in the same setting: then `CCc1nc2c(OCc3cccc(OC)c3)cccn2c1N(C)C(=O)C(C)C`, with -4.33%. `O=C(Cn1c(=O)n(Cc2ccccc2)c(=O)c2sc3ccccc3c21)Nc1ccccc1F`: the Potency was 28.2 µM (active). As for `CCN1C(=O)[C@H]2[C@@H](c3ccccc3)N[C@]3(CCCN(Cc4ccc(C)cc4)C3=O)[C@H]2C1=O`, the “activity change, negative = active” value was 0.813%. The same measure, in the same setting: under `O=C(NCCOc1ccccc1)N1[C@H]2CC[C@@H]1C=C(c1ccc(F)cc1OCc1ccccc1)C2` stands -2.32%; under `CCN(CC)C(=O)C1=C(C)N(Cc2ccc(OC)cc2)C(=O)C(CC(=O)NCc2ccco2)C1` (configuration not stated), -2.92%. Still for that read-out and setting: then `O=C1CC(c2ccccc2)CC2=C1C(c1ccco1)n1nc(C(F)(F)F)nc1N2` (configuration not stated), with 4.45%; and `COc1cccc(NC(=O)C2(C)CCN2Cc2ccccc2Cl)c1` (configuration not stated), with -0.477%.

For the compound `Cc1ccc(NC(=S)NC(=O)/C=C/c2ccc(Cl)cc2)cc1`, the “activity change, negative = active” value is -2.53%. With `COc1ccc(C(=O)Nc2c(Cl)cc(Cl)cc2C(=O)N2CCC(C)CC2)cc1`, the Potency is 15.8 µM (active). `Cc1ccc(NC(=O)CN(C)C(=O)COC(=O)c2nccnc2N)cc1`: the “activity change, negative = active” value was 4.55%. Still for that read-out and setting: under `CN(C)c1ccc(/C=N/NC(=O)c2ccc(Cn3cc(Br)cn3)o2)cc1` stands -1.66%; under `Cc1ccc(OCC(=O)Nc2ccc(Cl)c(-c3nc4ccccc4[nH]3)c2)cc1C`, 4.68%. `O=C(OC1CCOC1=O)c1ccc(-c2nc3ccccc3s2)s1` (configuration not stated): the Potency was 17.8 µM (active).

For `COc1ccc(-c2cc3ccc(OCc4nn[nH]n4)cc3oc2=O)cc1`, the “activity change, negative = active” value was 12.2%. The same measure, in the same setting: under `CCC(O)CNc1nc(-n2nc(C)cc2C)nc2sc3c(c12)CC(C)(C)OC3` (configuration not stated) stands -5.09%. As to `CN1C(=O)c2ccc(NC(=O)c3c(F)c(F)c(F)c(F)c3F)cc2C1=O`, the Potency is 31.6 µM (active).

As for `O=C(/C=C/c1ccc(Cl)cc1)Nc1ccc(Br)cn1`, the Potency is 25.1 µM (active). The same measure, in the same setting: under `COc1ccc(Cn2cccc(NC(=O)Nc3ccc(C#N)cc3)c2=O)cc1` stands 12.6 µM (active).

Take `CC(=O)Nc1ccc(S(=O)(=O)N2CCN(c3ccccc3)CC2)cc1`: the “activity change, negative = active” value was 0.606%. For the compound `CC1=C(C(=O)Nc2ccccc2)C(c2ccc(C)cc2)n2nc(SCc3ccccc3C)nc2N1` (configuration not stated), the “activity change, negative = active” value is -3.48%.

For `c1ccc(-c2[nH]ncc2-c2nc3ccccc3[nH]2)cc1`, the Potency is 25.1 µM (active). With `CCc1c(C)nc2cc(C)[nH]n2c1=O`, the Potency was 22.4 µM (active). As to `CCOc1ccccc1NC(=O)Cn1nnc(C(=O)NCc2cccs2)c1N`, the “activity change, negative = active” value was -0.11%. The same measure, in the same setting: then `CCOCCC(=O)Nc1ccc2c(c1)c(=O)n(C)n2-c1ccc2ccccc2c1`, with -28.6%; and `COc1ccc(-c2cc(-c3ccc(F)cc3)nc3c2COc2ccccc2-3)cc1`, with 4.12%. On the same count and under the same terms, then `CCOC(=O)C1C(C)C(C(C)(C)C)N(S(=O)(=O)c2ccc(C)cc2)C1c1ccccc1` (configuration not stated), with 0.713%. Consider `Cc1nn(-c2ccccn2)c2c1C(c1ccncc1)C1=C(CC(C)(C)CC1=O)N2` (configuration not stated), for which the Potency was 31.6 µM (active). With `COc1ccc(C2Nc3ccccc3C(=O)N2Cc2ccccc2)cc1Cn1nnc2ccccc21` (configuration not stated), the Potency is 35.5 µM (active). As for `Cc1ccc(-c2nc3c(C)cc(Br)cn3c2Cc2ccccc2)cc1`, the “activity change, negative = active” value is -4.79%. For `CC(=O)Nc1ccc(NC(=O)COc2ccc(-c3ccccc3)cc2)cc1`, the “activity change, negative = active” value was 0.862%. Still for that read-out and setting: then `CCCNC(=O)c1ccc(N2CCC3(CC2)CC(c2cccc(Br)c2)=NO3)c(NC(=O)c2ccco2)c1`, with -27.6%; and `COCCCNC(=O)c1cccc2c(-c3ccc(O)c(OC)c3)coc12`, with 0.962%.

In the case of `Cc1cccc(C)c1-n1nnnc1C1(C)CCC(=O)N1CCOc1ccccc1` (configuration not stated), the “activity change, negative = active” value is 2.41%. On the same count and under the same terms, under `O=C(c1ccc(N2CCCC2=O)cc1)N1CCN(c2ccc(C(F)(F)F)cc2[N+](=O)[O-])CC1` stands 0.9%; under `O=C(NC1CC1)c1cccc(Br)c1`, 0.467%. `Cc1ccc2[nH]c(=O)c(CN(CCCN(C)C)C(=O)Nc3cccc(Cl)c3)cc2c1`: the “activity change, negative = active” value was -15.6%. Same read-out and setting: under `COc1ccc2c(c1)c1ncn(Cc3ccccn3)c(=O)c1n2C` stands 4.35%; under `O=C(OCC(=O)N1CCN(C(=O)c2ccco2)CC1)c1ccc(Cl)c(Cl)c1`, -1.7%. In the case of `Nc1nnc(SCC(=O)Nc2ccc3nc(SCC(=O)Nc4ccccc4)sc3c2)s1`, the “activity change, negative = active” value was 0.518%. Still for that read-out and setting: under `O=C(C[n+]1ccncc1)c1ccc2c(c1)CCCC2` stands 0.453%; under `C=CCn1c(SCc2ccc(C(=O)NCCO)cc2)nc2ccccc2c1=O`, -1.32%. The same measure, in the same setting: then `COc1cccc(CNc2nc(NCc3ccccc3OC)nc3ccsc23)c1`, with -28.5%; and `CCN1CCCC1CNC(=O)c1cc2cc(OC)c(OC)cc2[nH]1` (configuration not stated), with 3.65%.
